Compound activity (PubChem BioAssay)
Most compounds without a hit are left out; they make up all but 0.21% or so of the library.
Furin inhibitor: human furin inhibition; P09958; purified furin, fluorogenic substrate cleavage; inhibition, % at 20 µM or 30 µM; 220,000 tested, 0.061% active; AID 463115; in the data active means inhibition above about 25%
Bim-Bcl-XL: inhibitors of Bim-Bcl-XL interaction, human; inhibition, % at 10 µM; 190,000 tested, 0.04% active; Bim peptide-Bcl-XL binding, bead flow cytometry, fluorescence; Q07817
Bcl-2 Bim block: disrupts Bim peptide binding to human Bcl-2. P10415. Bead-based flow cytometry, Bim peptide-Bcl-2 binding. inhibition, % at 10 µM. 190,000 tested, 0.06% active. AID 950; in the data active means inhibition above about 40%;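 further: 0% = no compound wells with probe peptide and 100% = reference peptide inhibitor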
Bfl-1 Bim block: disrupts Bim binding to human Bfl-1; 190,000 tested, 0.12% active; Q16548; Bead-based flow cytometry, Bim-Bfl-1 binding inhibition; inhibition, % at 10 µM;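 further: 0% = wells without compound plus tracer and 100% = blocker peptide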
Target sequence (Q16548 whole entry, looked up): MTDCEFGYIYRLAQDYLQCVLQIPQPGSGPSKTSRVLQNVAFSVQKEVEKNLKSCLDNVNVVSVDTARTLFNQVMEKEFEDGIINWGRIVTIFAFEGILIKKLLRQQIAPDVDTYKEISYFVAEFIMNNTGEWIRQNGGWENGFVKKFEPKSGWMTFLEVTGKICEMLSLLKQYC
Bcl-W Bim block: disrupts Bim peptide binding to human Bcl-W; 190,000 tested, 0.02% active; bead-based flow cytometry; Q92843; inhibition, % at 10 µM; AID 952;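 further: 0% = bound tracer without compound and 100% = peptide blocker; higher means less fluorescent Bim peptide bound to Bcl-W beads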
Target sequence (Q92843 whole entry, looked up): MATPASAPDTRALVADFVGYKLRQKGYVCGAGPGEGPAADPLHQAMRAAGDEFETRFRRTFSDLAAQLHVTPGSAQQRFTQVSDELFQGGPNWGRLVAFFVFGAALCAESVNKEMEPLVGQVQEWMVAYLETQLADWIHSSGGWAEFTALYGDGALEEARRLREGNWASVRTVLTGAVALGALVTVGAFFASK
Bcl-B Bim block: disrupts Bim peptide binding to human Bcl-B | AID 951 | bead-based flow cytometry | 190,000 tested, 0.073% active | Q9HD36 | inhibition, % at 10 µM;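 further: 0% = tracer peptide without compound and 100% = reference inhibitor peptide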
Target sequence (Q9HD36 whole entry, looked up): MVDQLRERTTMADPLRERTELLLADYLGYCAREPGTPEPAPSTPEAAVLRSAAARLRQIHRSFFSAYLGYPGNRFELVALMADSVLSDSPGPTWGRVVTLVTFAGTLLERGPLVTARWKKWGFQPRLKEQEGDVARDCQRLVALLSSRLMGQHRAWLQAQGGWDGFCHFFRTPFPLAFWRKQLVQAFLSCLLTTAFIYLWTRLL
Active calls of the source: *; x = no result given. Unless noted, no stated cut-off is given here; in the data, active means inhibition above about 40%.

SMILES | Furin inhibitor | Bim-Bcl-XL | Bcl-2 Bim block | Bfl-1 Bim block | Bcl-W Bim block | Bcl-B Bim block
Cc1cc(C)n(CCNC(=O)CC2C(=O)NCCN2CC2CCCCC2)n1 (centres undefined) | -28 | -1 | -9 | -6 | 0 | -2
COc1cc(C(=O)Nc2ccc(S(=O)(=O)Nc3nccc(C)n3)cc2)c([N+](=O)[O-])cc1OC | -3 | x | x | x | x | x
COCCNCc1nc2sc(C)c(-c3ccccc3)c2c(=O)[nH]1 | -8 | x | x | x | x | x
N#CC1=C(N)NC(SCc2ccc(Br)cc2)=C(C#N)C12CCCCC2 | 31* | 4 | 3 | 5 | 3 | -4
C/C(=N\N=C(/N)c1nonc1N)c1ccc2c(c1)OCO2 | 4 | x | x | x | x | x
COc1cc(CNc2ccc(N3CCCC3)cc2)ccc1OCc1ccccc1 | -18 | 3 | 24 | 47* | 32 | 0
CNc1nc2ccccc2n1/N=C/c1cccc(OC)c1OC | -4 | 38 | 92* | x | 29 | x
CCSc1ccccc1C(=O)Nc1nncs1 | 27* | 0 | 0 | 0 | 0 | 0
Cc1ccc(NC2=C(NC(=O)c3ccccc3)C(=O)c3ccccc3C2=O)cc1Cl | -8 | 1 | 13 | 50* | 23 | 0
Cc1ccc(-c2nc3c(c(=O)[nH]c(=O)n3Cc3ccccc3)n2C)o1 | -20 | 2 | 8 | 40* | 9 | -4
CCN=c1scc(C)n1/N=C/c1ccc(O)c(O)c1O | -2 | 8 | 19 | 51* | 21 | -2
O=C(CCl)Nc1cccc2ncccc12 | -15 | 34 | 25 | 21 | 25 | 57*
COc1ccccc1OCc1ccc(C(=O)Nc2ccccc2F)cc1 | -28 | 2 | 47* | 9 | 1 | 63*
COc1ccc(CCN2C(=NC(=O)C(C)C)SC3CS(=O)(=O)CC32)cc1OC (centres undefined) | -24 | x | x | x | x | x
O=C(O)CC1S/C(=N/N=C/C=C/c2ccccc2)NC1=O (centres undefined) | 19 | -10 | -5 | -6 | -3 | -6
CC1(C)CC(C(CC(=O)N2CCCC2)Cc2ccccc2)CCO1 (centres undefined) | 4 | x | x | x | x | x
CC(C)CN1C(=O)/C(=C/c2cccs2)NC1=S | -18 | -19 | -17 | -19 | -18 | -41
COc1ccccc1C1CCN(c2ccc(CO)cc2[N+](=O)[O-])CC1 | -8 | x | x | x | x | x
CC1(C)CC(=O)C(C=Nc2ccccc2)=C(O)C1 | 11 | 1 | -2 | 0 | -3 | -1
CNc1nc(NCCOC23CC4CC(CC(C4)C2)C3)nc(OCC(F)(F)F)n1 | 29* | 0 | -3 | 0 | 0 | 0
O=C(O)CC1S/C(=N/N=C/C=C/c2ccccc2[N+](=O)[O-])NC1=O (centres undefined) | -5 | 50* | 34 | 46* | 34 | 28
CC(C)CN1C(=O)/C(=C/c2ccco2)NC1=S | -12 | 3 | 11 | 47* | 6 | -23
N#CC1=C(N)NC(SCc2ccc(Cl)cc2)=C(C#N)C12CCCCC2 | -11 | -3 | -1 | 0 | -1 | 0
O=C(NCc1cccnc1)c1ccccc1CCc1ccccc1 | -21 | -1 | 1 | 5 | 0 | 2
COc1ccc(/C=N/n2cc(-c3ccccc3)nc2N)cc1 | -18 | 19 | 84* | 65* | 12 | 84*
SMILES | Furin inhibitor | Bim-Bcl-XL | Bcl-2 Bim block | Bfl-1 Bim block | Bcl-W Bim block | Bcl-B Bim block
CC(=O)c1ccc(NC(=O)c2ccc3nc(-c4ccco4)c(-c4ccco4)nc3c2)cc1 | -13 | 2 | 25 | 51* | 23 | 5
O=C(O)c1ccc(NC2=C(Cl)C(=O)c3ccccc3C2=O)cc1 | -2 | x | x | x | x | x
CCN(CC)c1ccc(Nc2nc(N3CCOCC3)c3ccccc3n2)cc1 | -15 | -2 | 11 | 54* | 23 | -33
Clc1nc2ccccc2cc1/C=N/Nc1nc2ccccc2[nH]1 | 3 | 58* | 93* | 69* | 58* | 94*
CC(C)CC(=O)OCc1cn(-c2ccccc2)nn1 | -25 | 10 | 83* | 58* | 1 | 80*
CC(c1nnc(SCC(=O)Nc2cccnc2Cl)n1Cc1ccccc1)N(C)C (centres undefined) | -13 | -1 | 1 | 1 | 1 | 2
CC1(C)CC(=O)C(/C=N/c2ccccn2)=C(O)C1 | 51* | -9 | -14 | -17 | -3 | -7
Cc1ccc(-c2cc(-c3ccccc3Cl)c(C#N)c(N)n2)o1 | -22 | 0 | 2 | 25 | 3 | -3
COc1cc(NCCCCCCCN)c2ncccc2c1 | -4 | 49* | 51* | 36 | 48* | 71*
O=S(=O)(c1ccc2c(c1)CCCN2)N1CCCC2CCCCC21 (centres undefined) | -22 | x | x | x | x | x
O=C(Nc1cccc(S(=O)(=O)N2CCCC2)c1)c1cc(-c2ccccn2)nc2ccccc12 | -18 | -4 | -2 | -4 | -2 | -2
CCOc1ccc(C(C)=O)cc1NC(=O)/C=C\C(=O)O | -7 | -5 | -2 | -5 | -3 | -2
Cc1ccc(-c2c3c([nH]c(=S)c2C#N)CCCC3)o1 | -2 | 5 | 11 | 41* | 20 | -5
COc1ccc(NC(=O)/C(C#N)=C/c2c(C)nn(-c3ccc(F)cc3)c2Cl)cc1OC | -11 | -5 | 0 | 0 | -5 | -9
CCOc1ccccc1NC(=O)Nc1cccc(S(N)(=O)=O)c1 | -18 | x | x | x | x | x
C1=CC2c3ccccc3NC(c3ccncc3)C2C1 (centres undefined) | -18 | 8 | 18 | 55* | 14 | 9
Cc1nnc(Sc2cc(NCCCO)c([N+](=O)[O-])c3nonc23)s1 | -15 | 1 | 6 | 29 | 5 | 5
COC(=O)c1ccc([C@@H]2C[C@H]3CN(Cc4cccnc4)C(=O)[C@]34CCCN24)cc1 | -18 | -2 | 0 | -4 | -2 | -3
Cc1ccc(NCC(=O)c2ccccc2)cc1Cl | 2 | 13 | 13 | 9 | 0 | 5
CCCCc1ccc(NC(=S)NCc2ccc(OC)cc2)cc1 | -22 | -1 | 44* | 17 | -1 | 51*
COc1cc(/C=C/C(=O)OCC(=O)N2CCc3ccccc3C2)ccc1O | -1 | -4 | 1 | 2 | -1 | -6
COc1ccc(NC(=O)/C(C#N)=C/c2c(C)nn(-c3ccc(F)cc3)c2Cl)cc1Cl | -7 | 32 | 32 | 42* | 20 | 29
O=C(O)c1cccc(NC2=C(Cl)C(=O)c3ccccc3C2=O)c1 | -6 | -5 | 11 | 60* | 18 | -48
CN1C(=O)/C(=C/c2ccc(-c3ccccc3[N+](=O)[O-])o2)SC1=Nc1ccc(Cl)c(C(=O)O)c1 | 2 | 64* | 34 | 33 | 44* | 44*
CCC(=O)Nc1cc(C(=O)OCc2ccc(C(=O)Oc3ccccc3)cc2)ccc1C | -8 | -4 | -1 | 0 | -2 | -5
Cc1ccc(-c2cc(C(=O)NCc3cccnc3)no2)cc1 | 25* | -8 | -13 | -13 | -7 | -6
NS(=O)(=O)c1cccc(NC(=S)NC(=O)C23CC4CC(CC(C4)C2)C3)c1 | -12 | -5 | 2 | 0 | -3 | -8
